Source: PubChem (National Center for Advancing Translational Sciences (NCATS))
KB-3-1 cytotox: kills parental KB-3-1 adenocarcinoma cells; KB-3-1 viability, CellTiter-Glo ATP luminescence, 72 h; Potency, µM (highest dose often 46.1 µM), most hits filed as cytotoxic; AID 1347075; hit rate 1.4% among 400,000; note: nearly all actives have a fitted effect of over 60% in size
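KB-3-1 parental drug-naive adenocarcinoma cells in DMEM/10% FBS, incubated 72 h at 37 C with pin-transferred compounds across a concentration series. Viability by CellTiter-Glo luminescence; concentration-response curves fitted after normalization.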
TDP1 cell noCPT: qHTS for Inhibitors of human tyrosyl-DNA phosphodiesterase 1 (TDP1): qHTS in cells in absence of CPT | hit rate 15% among 420,000 | DT40 Tdp1-/- hTDP1 cells, no CPT, ATP luminescence, 48 h | Potency, µM (titrated, usually from 46.2 µM), without a hit: at the highest dose activity change, negative = growth inhibition, usual class: inhibitors | AID 686978, 2013; note: nearly all actives have a fitted effect of over 55% in size
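A cellular qHTS used chicken DT40 cells lacking endogenous Tdp1 but carrying stably transfected human TDP1. Compounds were applied without camptothecin, and cell growth kinetics were judged by ATP-dependent luminescence after ≥48 hr.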
TDP1 cell CPT: DT40-hTDP1 cell growth loss with CPT | chicken DT40 Tdp1-/-;hTDP1 cells + 20 nM CPT, ATP luminescence, 48 h | Potency, µM (top dose mostly 46.2 µM), inactives show at the top dose activity change, negative = growth inhibition, actives largely listed as inhibitors | hit rate 12% among 420,000 | AID 686979; note: nearly all actives have a fitted effect of over 55% in size
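Chicken DT40 Tdp1-/- cells complemented with human TDP1, 400 cells/well, exposed to compounds plus 20 nM camptothecin for at least 48 h at 37 C; viability read as ATP content by CellTiter-Glo luminescence.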
HT1080 IDH1KD tx: toxicity to HT-1080 IDH1 knockdown cells (counter line). AID 686971. HT-1080 IDH1 knockdown viability, ATP luminescence, 48 h. Potency, µM (series often up to 46.1 µM), for inactives: at the top dose activity, negative = toxicity, most hits filed as cytotoxic. hit rate 2% among 360,000;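 note: 0% = DMSO wells and -100% = cell-free medium wells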
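CellTiter-Glo luminescence after 48 h compound exposure at 37 degrees C of IDH1-knockdown HT-1080 cells in 5% FBS RPMI. %Activity scaled between DMSO wells and cell-free media wells, with curves fitted and assigned curve classes.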
KB-V1 MDR tox: KB-V1 MDR subline cytotoxicity | AID 1347076 | hit rate 3.4% among 400,000 | Potency, µM (highest dose often 46.1 µM), hits mostly cytotoxic | KB-V1 MDR cells viability, CellTiter-Glo, 72 h; note: nearly all actives have a fitted effect of over 60% in size
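Following 72 h at 37 degrees C with compound, KB-V1 cell viability was read by CellTiter-Glo luminescence, medium being phenol-red-free DMEM plus 10% FBS; concentration-response parameters came from normalized, curve-fitted qHTS data.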
HT1080-NT tox: kills 2HG-producing HT-1080-NT fibrosarcoma cells; HT-1080-NT fibrosarcoma viability, CellTiter-Glo ATP luminescence, 48 h; Potency, µM (titrated, usually from 46.1 µM), for the others: at the top dose activity, negative = less viability, usual class: cytotoxic; hit rate 1.6% among 360,000;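 note: NT is the 2HG producing partner of a matched IDH1 knockdown line; 0% = DMSO-treated cells and -100% = media-only wells without cells; nearly all actives have a fitted effect of over 55% in size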
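Fibrosarcoma NT cells, 750 per well in 5% FBS RPMI, were exposed to compound for 48 hours. Viability: CellTiter-Glo luminescence.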
An asterisk follows results filed as active. In the library only some 19% were active in any assay of this set; here they are far more common. Calls come from the whole dose curve; as a rule, active = well fitted curve in the direction sought with a large enough effect; inconclusive = small, poorly fitted or top-dose-only effect, or another doubt; inactive = no such curve, though single readings can be large; an effect the other way counts as inactive or inconclusive. Unless noted, % is set by controls: 0 for no effect and ±100 for the full control effect; potency is the fitted concentration of half-maximal effect.

Results for O=C(C1CC=CCC1)N1CCN(C(=O)C2CC=CCC2)CC1 (stereo not drawn) ?
KB-3-1 cytotox: inactive; TDP1 cell noCPT: -29%; TDP1 cell CPT: -14%; HT1080 IDH1KD tx: 12%; KB-V1 MDR tox: inactive; HT1080-NT tox: 15%

What do the screens show for `COCCn1c(=S)[nH]c2cc(C(=O)N3CCN(C4CCCCC4)CC3)ccc2c1=O`?
KB-3-1 cytotox: inactive; TDP1 cell noCPT: inconclusive; TDP1 cell CPT: inconclusive; HT1080 IDH1KD tx: -9%; KB-V1 MDR tox: inactive; HT1080-NT tox: -4%

What do the screens show for `COc1cccc(/C=N/NC(N)=S)c1OS(=O)(=O)c1ccccc1`?
KB-3-1 cytotox: inactive; TDP1 cell noCPT: -27%; TDP1 cell CPT: inconclusive; HT1080 IDH1KD tx: -1%; KB-V1 MDR tox: inactive; HT1080-NT tox: -5%

What do the screens show for `COc1ccc(/C=C\C(=O)Nc2ccccc2C(=O)O)cc1OC`?
TDP1 cell noCPT: 13µM*; TDP1 cell CPT: 13µM*

What do the screens show for `Cc1ccc(NC(=O)CSc2ccccc2)cc1S(=O)(=O)N1CCCCC1`?
TDP1 cell noCPT: inconclusive; TDP1 cell CPT: 15µM*; HT1080 IDH1KD tx: -20%; HT1080-NT tox: 5%

How did c1cc2cc(CNc3nc(NCC4CC4)nc4ccsc34)ccc2o1 do in these assays?
KB-3-1 cytotox: inactive; TDP1 cell noCPT: inconclusive; TDP1 cell CPT: 16µM*; HT1080 IDH1KD tx: 13µM*; KB-V1 MDR tox: inconclusive; HT1080-NT tox: inconclusive

How did CCCN(C(=O)CCn1cnc2onc(-c3ccc(F)cc3)c2c1=O)c1ccccc1C do in these assays?
KB-3-1 cytotox: inactive; TDP1 cell noCPT: 16µM*; TDP1 cell CPT: 18µM*; KB-V1 MDR tox: inactive

How did CC(C)(C)OC(=O)N(Cc1ccccc1)Cc1ccccc1OCc1ccc(NC(=O)C2CCC2)cc1 do in these assays?
KB-3-1 cytotox: inactive; TDP1 cell noCPT: inconclusive; TDP1 cell CPT: 18µM*; HT1080 IDH1KD tx: -25%; KB-V1 MDR tox: inconclusive; HT1080-NT tox: -14%

How did CCc1ccccc1N1CC23C=CC(O2)C(C(=O)O)C3C1=O (stereo not drawn) do in these assays?
KB-3-1 cytotox: inactive; TDP1 cell noCPT: -22%; TDP1 cell CPT: 18µM*; HT1080 IDH1KD tx: -2%; KB-V1 MDR tox: inactive; HT1080-NT tox: 13%

How did Cc1cc(C(=O)N2CCC2(C)C(=O)NS(=O)(=O)c2cccc(Cl)c2)nn1C (stereo not drawn) do in these assays?
KB-3-1 cytotox: inactive; TDP1 cell noCPT: inconclusive; TDP1 cell CPT: -22%; HT1080 IDH1KD tx: 9%; KB-V1 MDR tox: inactive; HT1080-NT tox: 21%

How did C/C=C/Cn1c(SCc2ccc(Cl)cc2)nc2c1c(=O)[nH]c(=O)n2C do in these assays?
KB-3-1 cytotox: inactive; TDP1 cell noCPT: 23µM*; TDP1 cell CPT: 18µM*; HT1080 IDH1KD tx: inconclusive; KB-V1 MDR tox: inconclusive; HT1080-NT tox: inconclusive

Results for OCC(O)C1OC(c2ccco2)OC(CO)C1O (stereo not drawn) ?
KB-3-1 cytotox: inactive; TDP1 cell noCPT: -1%; TDP1 cell CPT: 0%; HT1080 IDH1KD tx: 8%; KB-V1 MDR tox: inactive; HT1080-NT tox: 8%

Results for N#Cc1cc2sc3nnc(-c4ccncc4)n3c2cc1C#N ?
KB-3-1 cytotox: 6.5µM*; TDP1 cell noCPT: 10µM*; TDP1 cell CPT: inconclusive; HT1080 IDH1KD tx: inconclusive; KB-V1 MDR tox: 2.1µM*; HT1080-NT tox: inconclusive

How did S=C(N/N=C/c1ccccc1)N1CCOCC1 do in these assays?
KB-3-1 cytotox: inactive; TDP1 cell noCPT: inconclusive; TDP1 cell CPT: inconclusive; HT1080 IDH1KD tx: -9%; KB-V1 MDR tox: inconclusive; HT1080-NT tox: 1%

How did O=C(CSc1nnc(CNC(=O)c2cccs2)o1)c1ccc(Cl)cc1 do in these assays?
KB-3-1 cytotox: inactive; TDP1 cell noCPT: inconclusive; TDP1 cell CPT: 21µM*; HT1080 IDH1KD tx: -7%; KB-V1 MDR tox: inactive; HT1080-NT tox: -8%

Results for Cc1ccccc1C(=O)Nc1nc2c(s1)CC(C(C)(C)C)CC2 (stereo not drawn) ?
KB-3-1 cytotox: inactive; TDP1 cell noCPT: 12µM*; TDP1 cell CPT: 16µM*; KB-V1 MDR tox: inactive

How did Cc1sc2nc3c(SC(C)C(=O)O)cc(C(=O)c4ccccc4O)cn3c(=O)c2c1C (stereo not drawn) do in these assays?
KB-3-1 cytotox: inactive; TDP1 cell noCPT: 2%; TDP1 cell CPT: -3%; HT1080 IDH1KD tx: 4%; KB-V1 MDR tox: inactive; HT1080-NT tox: 1%

What do the screens show for `CCN1CCN(C(=O)CN(c2ccccc2C)S(C)(=O)=O)CC1`?
KB-3-1 cytotox: inactive; TDP1 cell noCPT: -9%; TDP1 cell CPT: 0%; HT1080 IDH1KD tx: 15%; KB-V1 MDR tox: inactive; HT1080-NT tox: 12%

Results for COc1cc(S(C)=O)ccc1-c1nc2ncccc2[nH]1 (stereo not drawn) ?
KB-3-1 cytotox: inactive; TDP1 cell noCPT: 1%; TDP1 cell CPT: 23%; HT1080 IDH1KD tx: 12%; KB-V1 MDR tox: inactive; HT1080-NT tox: 19%

Results for Cc1nn(CC(=O)Nc2ccc3c(c2)nc(CCN2CCCCC2)n3C)c(=O)c2ccccc12 ?
KB-3-1 cytotox: inactive; TDP1 cell noCPT: inconclusive; TDP1 cell CPT: 11µM*; HT1080 IDH1KD tx: 2.8µM*; KB-V1 MDR tox: inactive; HT1080-NT tox: inconclusive

Results for CCOc1ccc(N(C(C)C(=O)N2CCCC2)S(C)(=O)=O)cc1 (stereo not drawn) ?
KB-3-1 cytotox: inactive; TDP1 cell noCPT: 15µM*; TDP1 cell CPT: inconclusive; HT1080 IDH1KD tx: 3%; KB-V1 MDR tox: inactive; HT1080-NT tox: 1%

What do the screens show for `C/C(=N\OC(=O)Nc1ccc(Cl)cc1)c1ccc(F)c(F)c1`?
KB-3-1 cytotox: inactive; TDP1 cell noCPT: inconclusive; TDP1 cell CPT: 2%; HT1080 IDH1KD tx: -25%; KB-V1 MDR tox: inconclusive; HT1080-NT tox: -15%

What do the screens show for `Oc1c(C=C2N=c3ccccc3=N2)sc(=S)n1-c1ccc2ccccc2c1`?
KB-3-1 cytotox: inactive; TDP1 cell noCPT: -22%; TDP1 cell CPT: 21µM*; HT1080 IDH1KD tx: -1%; KB-V1 MDR tox: inconclusive; HT1080-NT tox: 22%
